Reference: PubChem BioAssay AID1159580 (chemical genetic matrix, 2015)
Screen size: about 5,500 compounds; about 2,000 (36%) were called active. Not shown: some 18% with an inconclusive outcome. Cut-off read from the data, not from the text of the source: active = normalized growth mostly below about 0.91 (no sharp cut-off); inconclusive = no clear call, values can overlap the other calls; inactive = mostly above about 0.92. This is one part of the list.

Assay: chemical genetic growth profiling, strain panel (AID 1159580);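 note: tested at 20 µM; growth read once vehicle control cultures reached saturation at 30 °C; 1 = growth at the plate median or of vehicle wells; lower values mean less growth of the strain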
Conditions: growth OD

Measured: normalized growth

CC(=O)OCC(CCn1cnc2cnc(N)nc21)COC(C)=O
inactive: S. cerevisiae deletion strains, locus YJR075W, strain HOC1, stronger effect = lower value 0.991 | S. cerevisiae deletion strains, locus YKL009W, strain mrt4, stronger effect = lower value 0.973 | S. cerevisiae deletion strains, locus YKL068W, stronger effect = lower value 0.977 | S. cerevisiae deletion strains, locus YKL085W, strain MDH1 (second series), stronger effect = lower value 0.971 | S. cerevisiae deletion strains, locus YKL085W, strain MDH1, stronger effect = lower value 0.971 | S. cerevisiae deletion strains, locus YKL160W, strain elf1, stronger effect = lower value 0.981 | S. cerevisiae deletion strains, locus YKL190W, strain CNB1, stronger effect = lower value 0.989 | S. cerevisiae deletion strains, locus YKR001C, strain vps1, stronger effect = lower value 0.986 | S. cerevisiae deletion strains, locus YKR026C, strain gcn3, stronger effect = lower value 0.991 | S. cerevisiae deletion strains, locus YKR091W, strain srl3, stronger effect = lower value 0.989 | S. cerevisiae deletion strains, locus YLL001W, strain dnm1, stronger effect = lower value 0.986 | S. cerevisiae deletion strains, locus YLL026W, stronger effect = lower value 0.987 | S. cerevisiae deletion strains, locus YLL041C, strain sdh2, stronger effect = lower value 0.99 | S. cerevisiae deletion strains, locus YLR027C, strain aat2, stronger effect = lower value 0.97 | S. cerevisiae deletion strains, locus YLR039C, strain RIC1, stronger effect = lower value 0.955 | S. cerevisiae deletion strains, locus YLR058C, strain SHM2, stronger effect = lower value 0.977 | S. cerevisiae deletion strains, locus YLR102C, strain apc9, stronger effect = lower value 0.963 | S. cerevisiae deletion strains, locus YLR113W, strain HOG1, stronger effect = lower value 0.966 | S. cerevisiae deletion strains, locus YLR221C, strain rsa3, stronger effect = lower value 1 | S. cerevisiae deletion strains, locus YLR258W, strain gsy2, stronger effect = lower value 0.992 | S. cerevisiae deletion strains, locus YLR262C, strain YPT6 (second series), stronger effect = lower value 0.985 | S. cerevisiae deletion strains, locus YLR262C, strain YPT6, stronger effect = lower value 0.96 | S. cerevisiae deletion strains, locus YLR268W, strain sec22, stronger effect = lower value 0.964 | S. cerevisiae deletion strains, locus YLR320W, strain mms22, stronger effect = lower value 1.01 | S. cerevisiae deletion strains, locus YLR330W, strain CHS5, stronger effect = lower value 0.986 | S. cerevisiae deletion strains, locus YLR342W, strain FKS1 (second series), stronger effect = lower value 1.03 | S. cerevisiae deletion strains, locus YLR342W, strain FKS1, stronger effect = lower value 0.989 | S. cerevisiae deletion strains, locus YLR357W, strain rsc2, stronger effect = lower value 0.969 | S. cerevisiae deletion strains, locus YLR370C, strain arc18, stronger effect = lower value 0.994 | S. cerevisiae deletion strains, locus YLR371W, strain rom2, stronger effect = lower value 0.955 | S. cerevisiae deletion strains, locus YLR384C, strain iki3, stronger effect = lower value 0.974 | S. cerevisiae deletion strains, locus YLR418C, strain cdc73, stronger effect = lower value 0.982 | S. cerevisiae deletion strains, locus YML016C, strain PPZ1, stronger effect = lower value 0.981 | S. cerevisiae deletion strains, locus YML032C, strain rad52, stronger effect = lower value 0.975 | S. cerevisiae deletion strains, locus YML120C, strain ndi1, stronger effect = lower value 0.989 | S. cerevisiae deletion strains, locus YML124C, strain tub3, stronger effect = lower value 0.973 | S. cerevisiae deletion strains, locus YMR058W, strain fet3, stronger effect = lower value 0.988 | S. cerevisiae deletion strains, locus YMR078C, strain ctf18, stronger effect = lower value 0.972 | S. cerevisiae deletion strains, locus YMR125W, strain sto1, stronger effect = lower value 0.986 | S. cerevisiae deletion strains, locus YMR129W, stronger effect = lower value 0.986 | S. cerevisiae deletion strains, locus YMR205C, strain PFK2, stronger effect = lower value 0.992 | S. cerevisiae deletion strains, locus YMR223W, strain ubp8, stronger effect = lower value 0.988 | S. cerevisiae deletion strains, locus YMR231W, strain pep5, stronger effect = lower value 0.986 | S. cerevisiae deletion strains, locus YMR263W, strain SAP30, stronger effect = lower value 0.993 | S. cerevisiae deletion strains, locus YMR307W, strain GAS1, stronger effect = lower value 0.957 | S. cerevisiae deletion strains, locus YNL067W, strain RPL9B, stronger effect = lower value 1 | S. cerevisiae deletion strains, locus YNL071W, strain lat1, stronger effect = lower value 0.995 | S. cerevisiae deletion strains, locus YNL128W, strain TEP1, stronger effect = lower value 0.992 | S. cerevisiae deletion strains, locus YNL153C, strain GIM3, stronger effect = lower value 0.996 | S. cerevisiae deletion strains, locus YNL183C, strain NPR1, stronger effect = lower value 0.959 | S. cerevisiae deletion strains, locus YNL209W, strain ssb2, stronger effect = lower value 0.994 | S. cerevisiae deletion strains, locus YNL233W, strain BNI4, stronger effect = lower value 0.99 | S. cerevisiae deletion strains, locus YNL248C, strain rpa49, stronger effect = lower value 0.991 | S. cerevisiae deletion strains, locus YNL250W, strain rad50, stronger effect = lower value 0.971 | S. cerevisiae deletion strains, locus YNL271C, strain bni1, stronger effect = lower value 0.956 | S. cerevisiae deletion strains, locus YNL298W, strain CLA4, stronger effect = lower value 0.946 | S. cerevisiae deletion strains, locus YNL307C, strain MCK1, stronger effect = lower value 0.99 | S. cerevisiae deletion strains, locus YNL322C, strain KRE1 (second series), stronger effect = lower value 0.995 | S. cerevisiae deletion strains, locus YNL322C, strain KRE1, stronger effect = lower value 0.99 | S. cerevisiae deletion strains, locus YNR049C, strain mso1, stronger effect = lower value 0.983 | S. cerevisiae deletion strains, locus YNR052C, strain pop2, stronger effect = lower value 0.967 | S. cerevisiae deletion strains, locus YOL006C, strain TOP1, stronger effect = lower value 0.955 | S. cerevisiae deletion strains, locus YOL012C, strain htz1 0.703 | S. cerevisiae deletion strains, locus YOL147C, strain pex11, stronger effect = lower value 0.969 | S. cerevisiae deletion strains, locus YOR001W, strain rrp6, stronger effect = lower value 0.974 | S. cerevisiae deletion strains, locus YOR061W, strain CKA2, stronger effect = lower value 0.966 | S. cerevisiae deletion strains, locus YOR069W, strain VPS5, stronger effect = lower value 0.982 | S. cerevisiae deletion strains, locus YOR070C, strain gyp1, stronger effect = lower value 0.996 | S. cerevisiae deletion strains, locus YOR080W, strain dia2, stronger effect = lower value 0.975 | S. cerevisiae deletion strains, locus YOR083W, strain WHI5, stronger effect = lower value 0.987 | S. cerevisiae deletion strains, locus YOR106W, strain vam3, stronger effect = lower value 0.982 | S. cerevisiae deletion strains, locus YOR136W, strain idh2, stronger effect = lower value 0.959 | S. cerevisiae deletion strains, locus YOR144C, strain elg1, stronger effect = lower value 0.958 | S. cerevisiae deletion strains, locus YOR184W, strain ser1, stronger effect = lower value 0.966 | S. cerevisiae deletion strains, locus YOR231W, strain MKK1, stronger effect = lower value 0.991 | S. cerevisiae deletion strains, locus YOR265W, strain rbl2, stronger effect = lower value 0.98 | S. cerevisiae deletion strains, locus YOR270C, strain vph1, stronger effect = lower value 1 | S. cerevisiae deletion strains, locus YOR290C, strain snf2, stronger effect = lower value 1.01 | S. cerevisiae deletion strains, locus YOR316C, strain cot1, stronger effect = lower value 0.958 | S. cerevisiae deletion strains, locus YPL051W, strain arl3, stronger effect = lower value 0.984 | S. cerevisiae deletion strains, locus YPL055C, strain LGE1, stronger effect = lower value 0.992 | S. cerevisiae deletion strains, locus YPL078C, strain atp4, stronger effect = lower value 0.976 | S. cerevisiae deletion strains, locus YPL106C, strain sse1, stronger effect = lower value 0.973 | S. cerevisiae deletion strains, locus YPL240C, strain hsp82, stronger effect = lower value 0.973 | S. cerevisiae deletion strains, locus YPL241C, strain CIN2, stronger effect = lower value 0.993 | S. cerevisiae deletion strains, locus YPL256C, strain CLN2, stronger effect = lower value 0.958 | S. cerevisiae deletion strains, locus YPR119W, strain clb2, stronger effect = lower value 0.974 | S. cerevisiae deletion strains, locus YPR141C, strain kar3, stronger effect = lower value 0.943 | S. cerevisiae deletion strains, locus YPR163C, strain tif3, stronger effect = lower value 0.966 | S. cerevisiae deletion strains, locus YPR167C, strain met16, stronger effect = lower value 0.962 | S. cerevisiae deletion strains, strain wtn01, stronger effect = lower value 0.965 | S. cerevisiae strains, strain wild type, stronger effect = lower value 0.994
